Only some compounds are listed: those with a hit (about 3% of all), similar ones and a draw of the others.
MITF TRPM1 HTS – increases MITF-driven TRPM1 promoter luciferase signal | SK-MEL-5 TRPM1-promoter luciferase, 24 h; % of positive control, neutral wells = 0 | activation, % at 12.5 µM | 0.75% of 300,000 active | AID 588334;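 active = mean activation of at least 80% with every replicate also reaching 80%; inconclusive = mean reaches 80% but some replicate falls short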;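 note: 0% = neutral control wells and 100% = parthenolide positive control wells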
TROY NFkB inh – blocks TROY-dependent signaling in reporter cells; AID 1347056; inhibition, % at 10 µM; 0.98% of 360,000 active; Q293 LMP1-TROYcd NF-kB luciferase reporter, 4 h;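 active = compounds whose plate-normalised and pattern-corrected inhibition of the luciferase reporter signal at the single screening dose is 50% or more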
TRPM1 prom inh – MITF TRPM1 promoter inhibition in SK-MEL-5 cells; SK-MEL-5 TRPM1 promoter luciferase, 24 h; inhibition, % at 12.5 µM; 0.83% of 330,000 active; AID 488899;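 active = mean inhibition across replicates of 60% or more, whatever share of single replicates reaches that level; inconclusive = some that reach 60%, reason not given; inactive = mean inhibition across replicates below 60%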
TWEAK Fn14 block – inhibitors of TWEAK-Fn14 interaction signaling; TWEAK-stimulated Fn14 reporter cells, luciferase luminescence, 8 h; inhibition, % at 10 µM; 2% of 360,000 active; AID 1159606; in the data active = inhibition above about 50%
LGR2 inh – blocks bursicon-induced cAMP signaling via Drosophila LGR2. HEK293 LGR2, CRE-luciferase, bursicon-stimulated, 4 h. inhibition, % at 9.99 µM. AID 720647. 0.35% of 380,000 active;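 active = drop in luminescence signal, shown as inhibition above about 50% in the replicate tests, limit read from the data, passing the limit was not always enough; inconclusive = probably only some replicates passing the limit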;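 note: agonist challenge used bursicon conditioned medium at about half maximal strength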
EBV LMP1 NFkB – Epstein-Barr LMP1 NF-kappaB reporter inhibition; LMP1-induced NF-kappaB luciferase reporter cells, luminescence; inhibition, % at 12.5 µM; 0.69% of 350,000 active; in the data active = inhibition above about 41%; inconclusive = no clear call, values can overlap the other calls;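 note: 0% = neutral control wells and 100% = reference inhibitor control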
Numbers without * were called inactive; ? = inconclusive; . = no result given.

SMILES	MITF TRPM1 HTS	TROY NFkB inh	TRPM1 prom inh	TWEAK Fn14 block	LGR2 inh	EBV LMP1 NFkB
COCC(=O)N1[C@H](CO)[C@H](c2ccccc2)C12CN(C(=O)NC1CCCC1)C2	.	.	.	.	-6	.
O=C(Nc1ccc2c(c1)Cc1ccccc1-2)c1ccco1	151*	-77	-150	-19	.	-42
Cc1cc(C(=O)CSc2nnc3ccccn23)c(C)n1-c1ccccc1	-77	79*	78*	101*	98*	81*
CC(C)(C)c1ccc(-c2nc3cc(N)ccc3o2)cc1	-10	64*	13	69*	.	-24
O=C(NCC(F)(F)F)[C@@H]1[C@@H](CO)[C@@H]2Cn3c(ccc(-c4ccncc4)c3=O)[C@@H]2N1Cc1ccncc1	.	.	.	.	1	.
COc1ccc(NC(=O)c2cccc(Oc3ccccc3)c2)cn1	2	-17	5	11	-21	-8
CC1=C(C)CC(C(=O)N2CCN(Cc3ccccc3)CC2)C(C(=O)O)C1 (centres undefined)	.	-10	7	-5	.	65*
COc1cccc(-c2nnc3n2N=C(c2cc(OC)ccc2OC)CS3)c1	.	13	12	14	.	7
COc1ccc2c(c1)CC/C(=C\c1ccc(C)o1)C2=O	87*	20	-86	-29	-7	-37
Cc1c(NC(=O)c2cccc(NC(=O)COc3ccccc3C#N)c2)c(=O)n(-c2ccccc2)n1C	-51	-59	51	-12	?	54*
Oc1ccccc1N1CCN(C(=S)Nc2ccc(SC(F)F)cc2)CC1	16	15	-17	41	25	-13
C[C@H](CO)N1C[C@H](C)[C@@H](CN(C)S(=O)(=O)c2ccccc2)OCCCC[C@H](C)Oc2ccc(NS(=O)(=O)c3ccccc3)cc2C1=O	.	.	.	.	-14	.
CCC(=O)N1CC(=O)N2[C@H](CO)[C@H](c3ccc(-c4cccnc4)cc3)[C@H]2C1	.	.	.	.	-1	.
COCC(=O)Nc1ccc2c(c1)[C@H]1C[C@@H](CC(=O)OC)O[C@H](CO)[C@H]1O2	.	.	.	.	-18	.
C[C@@H]1CN([C@@H](C)CO)C(=O)c2cc(NC(=O)Cn3cnnn3)ccc2O[C@H]1CN(C)C(=O)Nc1ccccc1	.	.	.	.	5	.
O=C(CCCC(=O)c1ccc(O)cc1)c1ccc(O)cc1	98*	-41	-95	27	0	-1
CCN(Cc1ccccc1)S(=O)(=O)c1ccc(C(=O)N(CCCN(C)C)c2nc3ccc(F)cc3s2)cc1	-90	-12	91*	-1	-10	-5
O=C(Nc1nc2ccc(SC(F)F)cc2s1)c1ccc(NS(=O)(=O)c2ccc(F)c(F)c2)cc1	9	54*	-6	71*	-30	-18
O=c1oc2ccccc2cc1-c1csc(NN=C2CCCCC2)n1	77	17	-68	31	.	-20
CCN(CC)c1ccc(/C=C/c2ccc3ccc(OC)cc3[n+]2CC)cc1	-79	45	81*	63*	39	35
COc1ccc(S(=O)(=O)N(C)C[C@@H]2OCCCC[C@@H](C)Oc3ccc(NC(=O)NC4CCCCC4)cc3C(=O)N([C@H](C)CO)C[C@H]2C)cc1	.	.	.	.	1	.
CC1C(=O)N(Cc2cn(CCC3OCCO3)nn2)CCS(=O)(=O)N1Cc1ccc(-c2ccc(Cl)c(Cl)c2)cc1 (centres undefined)	.	37	.	56*	0	3
O=C(/C=C/c1ccc([N+](=O)[O-])cc1)c1ccccc(=O)c1O	-67	-29	69*	72*	46	19
COc1ccc(-c2noc3c2-c2nc(-c4ccc(Br)cc4)sc2CC3)cc1	-2	0	1	7	5	-15
Cc1ccc(S(=O)(=O)Nc2ccccc2C(N)=O)cc1	-5	-3	6	-9	.	-5
CC1=CN2C(c3cccc([N+](=O)[O-])c3)=NON(c3ccc(C)cn3)C2C=C1 (centres undefined)	.	60*	.	-33	12	.
CCC(=O)N(C)C[C@H]1Oc2ncc(-c3ccccc3OC)cc2C(=O)N([C@H](C)CO)C[C@@H]1C	.	.	.	.	-27	.
CCN(CC)c1ccc2c(C)c(Cl)c(=O)oc2c1	2	-38	-1	-17	-21	0
C/C=C/c1ccc([C@H]2[C@@H](CO)N(CCC(F)(F)F)C23CN(C(C)=O)C3)cc1	.	.	.	.	-16	.
O=C(Nc1cccc(C(=O)NC2CCCCC2)c1)c1ccccc1	2	-21	-3	-8	14	-5

High-throughput results (PubChem BioAssay)
